Bioassay records as filed in PubChem BioAssay.
ATXN2 expr inh – reduces ATXN2 reporter expression in HEK-293 cells. Potency, µM (highest dose often 57 µM), hits mostly inhibitors. HEK-293 ATXN2-luciferase reporter, luminescence, 24 h. AID 1745845. 360,000 compounds, 0.72% hits; also: nearly all actives have a fitted effect of over 55% in size
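qHTS (up to 57 uM final) was run with 24 h compound exposure of reporter cells at 37 °C. Each well was multiplexed: SteadyGlo luminescence measured ATXN2-luciferase expression after a fluorogenic Gly-Phe-AFC viability readout (25 uM final).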
HepG2 viability – counter-screen for TGF-b inhibitors: cytotoxicity in HepG2 cells; HepG2 CAGA-GFP viability, ATP luminescence, 18 h; 410,000 compounds, 0.76% hits; Potency, µM (series often up to 46.1 µM), usual class: cytotoxic
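CellTiter-Glo luminescence gave cytotoxicity after 18 hours at 37 degrees C. The cells were HepG2 CAGA-GFP in 1% FBS DMEM, stimulated with 500 pg/mL TGF-beta after compound addition. %Activity was normalised to no-cell wells (complete cell-killing) and DMSO (no toxicity), and curves were fitted and classified.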
S2 tox – cell viability loss in ATXN counter-screen | S2 cells (HEK-293 line with an ATXN2-luciferase reporter) viability, CellTiter-Fluor protease fluorescence, 24 h | Potency, µM (series often up to 56.7 µM), most hits filed as cytotoxic | 400,000 compounds, 0.49% hits | AID 651635; also: nearly all actives have a fitted effect of over 40% in size
TGFb SMAD3 inh – blocks TGF-b signaling. HepG2 CAGA-GFP TGF-b/SMAD3 reporter, GFP fluorescence, 18 h; TGF-beta stimulated, 500 pg/mL final. Potency, µM (titrated, usually from 46.1 µM), most hits filed as inhibitors. 410,000 compounds, 1.2% hits. AID 588855; also: nearly all actives have a fitted effect of over 65% in size
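HEPG2 CAGA-GFP, 1000 cells/well; 2 h settle, 37 C; cpd via pin tool; TGF-b 500 pg/mL final; 18 h, 37 C; GFP imaging ex488/em500-530; %Activity normalised to -TGF-b and +DMSO controls; CRC fit, curve class.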
DT40 TDP1 CPT – DT40-hTDP1 cell growth loss with CPT | AID 686979 | 420,000 compounds, 12% hits | chicken DT40 Tdp1-/-;hTDP1 cells + 20 nM CPT, ATP luminescence, 48 h | Potency, µM (doses to about 46.2 µM), hits mostly inhibitors; also: nearly all actives have a fitted effect of over 55% in size
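Cell growth measured by CellTiter-Glo luminescence after a minimum 48 h, 37 C compound exposure with 20 nM CPT in Tdp1-knockout DT40 cells stably expressing hTDP1, seeded 400/well; qHTS titration format.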
DT40 TDP1 no CPT – qHTS for Inhibitors of human tyrosyl-DNA phosphodiesterase 1 (TDP1): qHTS in cells in absence of CPT | DT40 Tdp1-/- hTDP1 cells, no CPT, ATP luminescence, 48 h | 420,000 compounds, 15% hits | Potency, µM (series often up to 46.2 µM), actives largely listed as inhibitors | AID 686978, 2013; also: nearly all actives have a fitted effect of over 55% in size
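Stably hTDP1-transfected Tdp1-null chicken DT40 cells were treated with library compounds minus camptothecin and grown for at least 48 hr at 37 °C, after which cellular ATP was quantified by luminescence.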
Large screens that a line does not name were inactive; ! = a repeat was not active. An excerpt weighted towards active compounds, which were near 17% of everything screened. Calls follow the shape of the dose curve; as a rule, active = well fitted curve in the direction sought with a large enough effect; inconclusive = small, poorly fitted or top-dose-only effect, or another doubt; inactive = no such curve, though single readings can be large; an effect the other way counts as inactive or inconclusive.

C(=C\c1nccc2ccccc12)/c1ccc(N2CCOCC2)cc1	DT40 TDP1 CPT inconclusive, DT40 TDP1 no CPT inconclusive (no result: ATXN2 expr inh, S2 tox)
CCN(CC)CCNC(=O)c1cc(Sc2nnc(C)s2)nc2ccccc12	none
Cc1ccc(SC[C@H](C)CN2CC[C@H](NC(=O)OCc3ccccc3)CCC2=O)cc1	DT40 TDP1 CPT 16µM!, DT40 TDP1 no CPT 11µM
Cc1ccccc1C(=O)NC(C)c1nnc2n1CCN(Cc1ccnc3ccccc13)CC2 (centres undefined)	DT40 TDP1 CPT inconclusive, DT40 TDP1 no CPT inconclusive (no result: ATXN2 expr inh, HepG2 viability, TGFb SMAD3 inh)
CC1=CC(=O)C=C(C)C1=NOC(=O)c1cccc([N+](=O)[O-])c1	DT40 TDP1 CPT 10.3µM, DT40 TDP1 no CPT inconclusive
Cc1ccc2nc(-c3ccccc3)cc(C(=O)NCC3CCCO3)c2c1 (centres undefined)	DT40 TDP1 no CPT inconclusive
Cc1cc(F)ccc1N1CCC(N2CCN(CCC(C)C)C(CCO)C2)CC1 (centres undefined)	DT40 TDP1 CPT inconclusive, DT40 TDP1 no CPT 23µM
Cc1cccc(S(=O)(=O)Nc2ccc(-n3c(C)nc4ccccc4c3=O)cc2)c1	S2 tox inconclusive, DT40 TDP1 CPT inconclusive, DT40 TDP1 no CPT 23µM
COc1cccc(NS(=O)(=O)c2ccc3[nH]cc(C(=O)NC(C)c4ccccc4)c(=O)c3c2)c1 (centres undefined)	TGFb SMAD3 inh inconclusive, DT40 TDP1 CPT inconclusive (no result: ATXN2 expr inh, S2 tox)
Cc1n[nH]c(C)c1N1C(=O)c2cccc3c(N4CCCCCC4)ccc(c23)C1=O	DT40 TDP1 CPT inconclusive, DT40 TDP1 no CPT 23.1µM
Cc1[nH][nH]c(=O)c1C(c1c(C)[nH][nH]c1=O)c1cn(Cc2ccc(Cl)c(Cl)c2)c2ccccc12	ATXN2 expr inh inconclusive, S2 tox inconclusive, TGFb SMAD3 inh 12.6µM, DT40 TDP1 CPT 2.06µM, DT40 TDP1 no CPT 2.06µM
Cn1c(=O)c([N+](=O)[O-])c(NCc2ccccc2Cl)c2ccccc21	DT40 TDP1 no CPT inconclusive
COc1ccc(OC)c(S(=O)(=O)Nc2cccnc2)c1	none
Cc1c(NC(=S)N/N=C/c2cccc(O)c2)c(=O)n(-c2ccccc2)n1C	none
COc1cc2c(cc1OC)[C@@H](c1ccccc1)CN(C)CC2	DT40 TDP1 no CPT 15µM (no result: ATXN2 expr inh, HepG2 viability, S2 tox, TGFb SMAD3 inh)
COc1ccc(C(=O)Nc2ccc3oc(-c4cccc(Cl)c4)cc(=O)c3c2O)cc1	S2 tox inconclusive, DT40 TDP1 no CPT inconclusive
Cc1nn(-c2ccccc2)c(-n2cccc2)c1C(=O)NCc1ccccc1Cl	ATXN2 expr inh inconclusive, S2 tox inconclusive, TGFb SMAD3 inh inconclusive, DT40 TDP1 CPT 20.6µM, DT40 TDP1 no CPT 25.9µM
COc1cc(-c2nn3c(C4CCCCC4)nnc3s2)cc(OC)c1OC	DT40 TDP1 CPT inconclusive, DT40 TDP1 no CPT 20.6µM
Cc1ccc(C)c(S(=O)(=O)N2CCN(C(=O)CCC(=O)c3cc(C)sc3C)CC2)c1	S2 tox inconclusive, DT40 TDP1 CPT inconclusive, DT40 TDP1 no CPT 23µM
CCOC(=O)CSc1nc2sc3c(c2c(=O)n1Cc1ccccc1)CC(C(C)C)OC3 (centres undefined)	none (no result: DT40 TDP1 CPT, DT40 TDP1 no CPT)
COc1ccc(-c2ccc3oc(-c4ccc(OC)cc4)c(C#CC4(O)CCCCC4)c3c2)cc1	TGFb SMAD3 inh inconclusive, DT40 TDP1 CPT inconclusive, DT40 TDP1 no CPT inconclusive
COc1ccc(NC(=O)c2ccco2)cc1NC(=O)c1ccco1	none
CNC(=O)c1sccc1SCc1ccc(Cl)cc1Cl	TGFb SMAD3 inh inconclusive, DT40 TDP1 CPT 21µM, DT40 TDP1 no CPT 18µM
c1ccc2c(CN3CCOCC3)c3ccccc3c(CN3CCOCC3)c2c1	DT40 TDP1 CPT inconclusive, DT40 TDP1 no CPT inconclusive
N=c1n(CCN2CCCCC2)c2ccccc2n1CC(=O)c1cccc([N+](=O)[O-])c1	ATXN2 expr inh inconclusive, HepG2 viability 13µM, S2 tox inconclusive, TGFb SMAD3 inh inconclusive, DT40 TDP1 CPT inconclusive, DT40 TDP1 no CPT 18µM
Cn1c(SCC(=O)c2ccc(O)c(O)c2)nnc1-c1ccccc1	DT40 TDP1 CPT inconclusive, DT40 TDP1 no CPT inconclusive
COc1ccc(CCNC(=O)c2ccc3c(c2)N(Cc2ccccc2)C(=O)c2ccccc2S3=O)cc1OC (centres undefined)	DT40 TDP1 CPT 16.4µM, DT40 TDP1 no CPT 11.6µM
CN(c1ccccc1)S(=O)(=O)c1ccc(Cl)c(C(=O)NCC(c2ccco2)N2CCCC2)c1 (centres undefined)	TGFb SMAD3 inh inconclusive, DT40 TDP1 CPT 13µM, DT40 TDP1 no CPT 13µM
CCCn1c2ccccc2c2cnn(CC(=O)N3CCC(C)CC3)c(=O)c21	TGFb SMAD3 inh inconclusive, DT40 TDP1 CPT inconclusive, DT40 TDP1 no CPT inconclusive (no result: ATXN2 expr inh, S2 tox)
COc1cc(NC(=O)C(CC(C)C)N2Cc3ccccc3C2=O)cc(OC)c1 (centres undefined)	DT40 TDP1 no CPT inconclusive (no result: ATXN2 expr inh, S2 tox)
O=S(=O)(c1ccc(SCCOc2ccc(Cl)cc2)nc1)N1CCCC1	ATXN2 expr inh inconclusive, DT40 TDP1 CPT inconclusive, DT40 TDP1 no CPT inconclusive
Cc1cc(OCC(=O)Nc2cc(S(=O)(=O)N3CCOCC3)ccc2N2CCCC2)ccc1C(C)C	DT40 TDP1 CPT 11.6µM, DT40 TDP1 no CPT 8.2µM
CCc1nc2c(OCc3ccc(C(=O)N(C)C)cc3)cccn2c1N(C=O)Cc1ccccc1	DT40 TDP1 CPT inconclusive
COc1ccc(C(C(=O)NCc2ccccc2)N(Cc2ccco2)C(=O)c2snc(C(N)=O)c2N)cc1 (centres undefined)	DT40 TDP1 CPT inconclusive, DT40 TDP1 no CPT inconclusive
Cc1nn(Cc2c(F)c(F)c(F)c(F)c2F)c(C)c1NC(=O)c1c([N+](=O)[O-])c(C)nn1C	DT40 TDP1 CPT inconclusive, DT40 TDP1 no CPT inconclusive
Cc1cccc(NC(=O)CSc2cccc[n+]2[O-])c1C	none
CCCCOc1ccc2c(C)cc(=O)oc2c1OCCCC	DT40 TDP1 CPT 16µM, DT40 TDP1 no CPT 26µM
CC1CCCCN1C(=O)c1ccc(C(=O)c2ccccc2)cc1 (centres undefined)	S2 tox inconclusive, DT40 TDP1 CPT inconclusive, DT40 TDP1 no CPT 14.6µM
Cc1nn(-c2ccccc2)c2sc(C(=O)N3CCc4ccccc4C3)cc12	TGFb SMAD3 inh inconclusive, DT40 TDP1 CPT inconclusive, DT40 TDP1 no CPT 23µM
CCC(CO)Oc1cc(NCc2cccc(C)c2)c2ncn(C(C)C)c2c1 (centres undefined)	S2 tox inconclusive, DT40 TDP1 CPT 21µM, DT40 TDP1 no CPT inconclusive
COc1cccc2sc(Nc3nnc(-c4ccccc4Cl)o3)nc12	ATXN2 expr inh inconclusive, S2 tox inconclusive, TGFb SMAD3 inh inconclusive, DT40 TDP1 CPT 1.64µM, DT40 TDP1 no CPT 1.46µM
Cc1cc(C)cc(CSc2ccc(S(=O)(=O)N3CCCC3)cn2)c1	TGFb SMAD3 inh inconclusive, DT40 TDP1 CPT inconclusive, DT40 TDP1 no CPT inconclusive
COc1cc(-c2nc3cnccn3c2Nc2ccccc2)ccc1O	DT40 TDP1 CPT 23µM, DT40 TDP1 no CPT 18µM
O=C(Nc1ccnn1C1CCNCC1)c1ccc2c(c1)OCO2	none
Cc1cc(-c2nnc(CCC(=O)NC(C)(C)C34CC5CC(CC(C5)C3)C4)o2)no1	DT40 TDP1 no CPT inconclusive
Clc1ccccc1OCCSc1nnc(-c2cccs2)o1	TGFb SMAD3 inh inconclusive
